{"source": "PubChem BioAssay (NCI)", "note": "The panel holds about 83,000 compounds, 20% with a hit somewhere; the sample as a whole holds those more often.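 Interpretation: 100, growth as untreated; towards 0, rising growth inhibition; 0, no net growth; 0 to -100, cell death. Compounds scoring below 10 were considered active.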 Activity calls are given as the source filed them.", "data": [{"tested_on": "SK-MEL-5 melanoma", "experiment": "NCI-60 one-dose screen, 48 h (100 = growth as untreated, 0 = no growth, -100 = all killed)", "conditions": "10 µM unless noted", "values": [{"smiles": "CCCCCCCCCCCCCCCCCCOc1ccccc1CC(=O)NCC[N+]1(C)CCOCC1", "growth": "75% (inactive)"}, {"smiles": "O=C(/C=C/c1cccc(Cl)c1)c1cccc(OCCCCOc2cccc(C(=O)/C=C/c3cccc(Cl)c3)c2)c1", "growth": "98.6% (inactive)"}, {"smiles": "NC(=O)c1ccc(NC(=O)c2oc3ccccc3c2-c2cnn(-c3ccccc3)c2)cc1", "growth": "4.65% [50 µM] (active)"}, {"smiles": "O=C(CBr)CN1C(=O)c2ccccc2C1=O", "growth": "111% (inactive)"}, {"smiles": "CCN(CC)c1ccc(/C=C\\c2cc(C)c3cc(C)ccc3n2)cc1", "growth": "2.69% (active)"}, {"smiles": "C=CCN=C(N)SCCCCCCSC(N)=NCC=C", "growth": "101% (inactive)"}, {"smiles": "Clc1nn2c(Cn3cnc4c(NCc5ccccc5)ncnc43)nnc2c2ccccc12", "growth": "58.6% (inactive)"}, {"smiles": "CCOC(=O)c1ccc2c(c1)c1c(C)c3ccncc3c(C)c1n2C", "growth": "-59.7% (active)"}, {"smiles": "CCCCCCCCn1ccc2cc(NC(=O)Cn3cc(CN4CCCCCC4)nn3)ccc21", "growth": "0.757% (active)"}, {"smiles": "N#CC(C#N)N=Nc1ccc(Cl)cc1Cl", "growth": "99.8% (inactive)"}, {"smiles": "COc1cccc(C(=O)OCC(O)C(=O)NC23CC4CC(CC(C4)C2)C3)c1", "note": "(configuration not stated)", "growth": "99.2% (inactive)"}, {"smiles": "O=C(Nc1cccc(NC(=O)C2CCCCC2)c1)c1ccccn1", "growth": "99.7% (inactive)"}, {"smiles": "O=C(Nc1cccnc1Nc1ccc(Cl)cc1)c1cn(Cc2ccc(F)cc2)nn1", "growth": "100% (inactive)"}, {"smiles": "Cn1c(=O)c2c(c3ccccc31)OC(N)=C(C#N)C21C(=O)c2ccccc2C1=O", "growth": "94.9% (inactive)"}, {"smiles": "COc1cccc(/C=C2\\COc3ccc(O)cc3C2=O)c1", "growth": "96.6% (inactive)"}, {"smiles": "CCc1cccc(Sc2cc(C(=O)N3Cc4ccc(OCCN(C)C)cc4C3)ccc2O)c1", "growth": "26.5% (inactive)"}, {"smiles": "C=C(CN1CC=CCC1)[C@@H]1CC[C@]2(CO)CC[C@]3(C)[C@H](CC[C@@H]4[C@@]5(C)CC[C@H](O)C(C)(C)[C@@H]5CC[C@]43C)[C@@H]12", "growth": "96.2% (inactive)"}, {"smiles": "COc1ccc(/C(C)=C(\\c2ccc(Cl)cc2)c2ccc(OCCN3CCCC3)cc2)cc1", "growth": "-63.2% (active)"}, {"smiles": "CC/C(Cc1ccccc1)=C(\\c1ccc(OCCN2CCCCCC2)cc1)c1ccc(OC(=O)NCc2ccccc2)cc1", "growth": "72.5% (inactive)"}, {"smiles": "N=c1sc(Cc2cc(Cl)ccc2Cl)cn1CC(=O)c1ccccc1", "growth": "37.3% (inactive)"}, {"smiles": "Cc1cc(C(=O)Nc2cc(Nc3ncccc3-c3ncnc4nc[nH]c34)ccc2F)cc(C(F)(F)F)c1", "growth": "29.2% (inactive)"}, {"smiles": "C[C@@H]1O[C@@H](O[C@@H]2C[C@H](c3ccc4c(c3O)C(=O)C3=C(C4=O)[C@@]4(O)C(=O)C[C@](C)(O)C[C@@]4(O)C=C3)O[C@H](C)[C@H]2O)C[C@H](O)[C@@H]1O", "growth": "100% (inactive)"}]}, {"tested_on": "UACC-62 melanoma", "experiment": "NCI-60 one-dose screen, 48 h (100 = growth as untreated, 0 = no growth, -100 = all killed)", "conditions": "10 µM unless noted", "values": [{"smiles": "OC(c1ccccc1)(c1ccccc1)c1ccccc1-c1ccccc1", "growth": "79.2% (inactive)"}, {"smiles": "Clc1ccc(-c2nc(-c3c[nH]c4ncccc34)cs2)cc1", "growth": "71.2% [100 µM] (inactive)"}, {"smiles": "CC(=O)c1cc(-c2ccccc2N)n(-c2ccc3c(c2)OCO3)c1C", "growth": "25.3% (inactive)"}, {"smiles": "CC1O[C@@H]2C[C@@](O)([C@H]1O)n1c3ccccc3c3c4c(c5c6ccccc6n2c5c31)C(=O)NC4=O", "note": "(some centres not stated)", "growth": "9.56% (active)"}, {"smiles": "COC(=O)/C(CCC=C(C)C)=C1\\[C@@H](OC(C)=O)C[C@@]2(C)[C@H]1CC(=O)[C@H]1[C@@]3(C)CCC(N4CCCC4)[C@@H](C)[C@@H]3CC[C@@]12C", "note": "(some centres not stated)", "growth": "97.6% (inactive)"}, {"smiles": "CN(C)c1ccc(/C=C2/C=C(c3ccccc3)OC2=O)cc1", "growth": "92.6% (inactive)"}, {"smiles": "COc1cc(-c2nc3occn3c2-c2ccnc(NCCCNS(=O)(=O)c3ccccc3)n2)ccc1F", "growth": "4.35% (active)"}, {"smiles": "O=C(Nc1ccccc1)c1sc(-c2ccccc2)cc1O", "growth": "67% (inactive)"}, {"smiles": "CCOC(=O)c1c2c(n3c1NCC3)-c1ccccc1C2=O", "growth": "98.6% (inactive)"}, {"smiles": "C/C(=N\\Nc1nc(C)cs1)c1cc2ccccc2o1", "growth": "85.5% (inactive)"}, {"smiles": "CCOC(=O)C1=C(c2ccccc2)N=c2s/c(=C/c3ccc(Br)cc3)c(=O)n2C1c1ccc(O)cc1", "note": "(configuration not stated)", "growth": "76.1% (inactive)"}, {"smiles": "COc1ccc(C2CC(c3ccc(Nc4nc(Nc5ccc(F)cc5)nc(Nc5ccc(F)cc5)n4)cc3)=NN2C(C)=O)cc1", "note": "(configuration not stated)", "growth": "103% (inactive)"}, {"smiles": "c1ccc2cc(Cn3c[n+](Cc4ccc5ccccc5c4)c4ccccc43)ccc2c1", "growth": "-70.1% (active)"}, {"smiles": "CN1CCN(c2ccc3c(c2)nc(NNC(=O)c2cnccn2)c2cccn23)CC1", "growth": "12.9% (inactive)"}, {"smiles": "Cc1cc(C)c(-c2c(O)c(Br)c(-c3c(C)cc(C)c(Br)c3C)c(O)c2Br)c(C)c1Br", "growth": "14.8% (inactive)"}, {"smiles": "CCCCCCCCCCCCCCCCCCOc1ccccc1CC(=O)NCC[N+]1(C)CCOCC1", "growth": "56.3% (inactive)"}, {"smiles": "O=C(/C=C/c1cccc(Cl)c1)c1cccc(OCCCCOc2cccc(C(=O)/C=C/c3cccc(Cl)c3)c2)c1", "growth": "72.8% (inactive)"}, {"smiles": "Cc1ccc(-c2nc(C#N)c(S(=O)(=O)NCCO)o2)cc1", "growth": "60.3% (inactive)"}, {"smiles": "NC(=O)c1ccc(NC(=O)c2oc3ccccc3c2-c2cnn(-c3ccccc3)c2)cc1", "growth": "45.3% [50 µM] (inactive)"}, {"smiles": "O=C(CBr)CN1C(=O)c2ccccc2C1=O", "growth": "102% (inactive)"}, {"smiles": "CCN(CC)c1ccc(/C=C\\c2cc(C)c3cc(C)ccc3n2)cc1", "growth": "36.8% (inactive)"}, {"smiles": "C=CCN=C(N)SCCCCCCSC(N)=NCC=C", "growth": "87.5% (inactive)"}, {"smiles": "Clc1nn2c(Cn3cnc4c(NCc5ccccc5)ncnc43)nnc2c2ccccc12", "growth": "22.4% (inactive)"}, {"smiles": "CCOC(=O)c1ccc2c(c1)c1c(C)c3ccncc3c(C)c1n2C", "growth": "-64.4% (active)"}, {"smiles": "CCCCCCCCn1ccc2cc(NC(=O)Cn3cc(CN4CCCCCC4)nn3)ccc21", "growth": "-70.9% (active)"}, {"smiles": "N#CC(C#N)N=Nc1ccc(Cl)cc1Cl", "growth": "69.6% (inactive)"}, {"smiles": "Brc1ccc(-c2cnc3nonc3n2)cc1", "growth": "51.7% (inactive)"}, {"smiles": "COc1cccc(C(=O)OCC(O)C(=O)NC23CC4CC(CC(C4)C2)C3)c1", "note": "(configuration not stated)", "growth": "93.4% (inactive)"}, {"smiles": "O=C(Nc1cccc(NC(=O)C2CCCCC2)c1)c1ccccn1", "growth": "96.8% (inactive)"}, {"smiles": "Cc1cc(C)cc(Nc2ccc([N+](=O)[O-])c(NCCN3CCOCC3)n2)c1", "growth": "36.6% (inactive)"}, {"smiles": "O=C(Nc1cccnc1Nc1ccc(Cl)cc1)c1cn(Cc2ccc(F)cc2)nn1", "growth": "100% (inactive)"}, {"smiles": "Cn1c(=O)c2c(c3ccccc31)OC(N)=C(C#N)C21C(=O)c2ccccc2C1=O", "growth": "89.8% (inactive)"}, {"smiles": "COc1cccc(/C=C2\\COc3ccc(O)cc3C2=O)c1", "growth": "63.3% (inactive)"}, {"smiles": "CCc1cccc(Sc2cc(C(=O)N3Cc4ccc(OCCN(C)C)cc4C3)ccc2O)c1", "growth": "66.5% (inactive)"}, {"smiles": "C=C(CN1CC=CCC1)[C@@H]1CC[C@]2(CO)CC[C@]3(C)[C@H](CC[C@@H]4[C@@]5(C)CC[C@H](O)C(C)(C)[C@@H]5CC[C@]43C)[C@@H]12", "growth": "98% (inactive)"}, {"smiles": "COc1ccc(/C(C)=C(\\c2ccc(Cl)cc2)c2ccc(OCCN3CCCC3)cc2)cc1", "growth": "-0.373% (active)"}, {"smiles": "CC/C(Cc1ccccc1)=C(\\c1ccc(OCCN2CCCCCC2)cc1)c1ccc(OC(=O)NCc2ccccc2)cc1", "growth": "75.3% (inactive)"}, {"smiles": "N=c1sc(Cc2cc(Cl)ccc2Cl)cn1CC(=O)c1ccccc1", "growth": "17.1% (inactive)"}, {"smiles": "Cc1cc(C(=O)Nc2cc(Nc3ncccc3-c3ncnc4nc[nH]c34)ccc2F)cc(C(F)(F)F)c1", "growth": "-2.36% (active)"}, {"smiles": "C[C@@H]1O[C@@H](O[C@@H]2C[C@H](c3ccc4c(c3O)C(=O)C3=C(C4=O)[C@@]4(O)C(=O)C[C@](C)(O)C[C@@]4(O)C=C3)O[C@H](C)[C@H]2O)C[C@H](O)[C@@H]1O", "growth": "94.2% (inactive)"}]}]}
